Screening data: PubChem, National Center for Advancing Translational Sciences (NCATS)
Sfp PPTase inh – qHTS Assay for Inhibitors of Bacillus subtilis Sfp phosphopantetheinyl transferase (PPTase) | 4'-phosphopantetheinyl transferase ffp (Bacillus subtilis), Q9F4F7 | Biochemical Sfp PPTase activity, qHTS | Potency, µM, for the others: largest response in the series, negative = inhibition, hits mostly inhibitors | actives 3.5% (n = 310,000) | AID 1490, 2009;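 further: the enzyme is Sfp with the accession as filed and its product quenches rhodamine fluorescence; potency means the concentration at half of the fitted maximal effect; 0% = enzyme reaction without inhibitor and -100% = no enzyme wells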
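Reaction rates are the 30-min fluorescence difference (ex 525, em 598 nm) in wells containing 15 nM Sfp, 5 uM rhodamine-CoA and 12.5 uM BHQ-2-YbbR at pH 7.6 with 10 mM MgCl2.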
Coupling enz – qHTS Assay for Inhibitors of Fructose-1,6-bisphosphate Aldolase from Giardia Lamblia: Coupling assay counterscreen. actives 0.67% (n = 290,000). coupling enzyme system counterscreen, AmpLite Red fluorescence. activity change, negative = inhibition, % at 58.2 µM, hits read low; in the data active means activity change below about -30%
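Activity here indicates interference with the coupling reaction, not aldolase inhibition. Compounds at 57.5 uM final met coupling enzymes for 10 min at RT; substrate and AmpLite Red detection followed, with a 525/598 nm fluorescence read after 20 min.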
Tau fluor counter – Counterscreen qHTS for Inhibitors of Tau Fibril Formation, Fluorescence Polarization; tau K18 P301L Alexa594 fluorescence, heparin fibrillization; Potency, µM (top dose mostly 57.7 µM), without a hit: at the top dose activity change, negative = decrease; actives 0.93% (n = 280,000); AID 1463, 2008; further: potency means the concentration at half of the fitted maximal effect; nearly all actives have a fitted effect of over 55% in size
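Human tau K18 P301L (15 uM unlabeled, 0.24 uM Alexa 594-labeled) in 100 mM sodium acetate pH 7 with 20 uM heparin, 6 hr at 37 C. ThT 30 uM added, 1 hr ambient; Alexa 594 FP and total fluorescence read at 555/632 nm.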
G9a inh – qHTS Assay for Inhibitors of Histone Lysine Methyltransferase G9a | Potency, µM (doses to about 102 µM), inactives show top-dose activity, negative = inhibition, usual class: inhibitors | actives 8.8% (n = 350,000) | G9a H3K9 monomethylation, AlphaScreen, 2 h | Histone-lysine N-methyltransferase EHMT2 (Homo sapiens), Q96KQ7; further: potency means the concentration at half of the fitted maximal effect; nearly all actives have a fitted effect of over 75% in size
Target sequence (Q96KQ7 913-1193 limits assumed): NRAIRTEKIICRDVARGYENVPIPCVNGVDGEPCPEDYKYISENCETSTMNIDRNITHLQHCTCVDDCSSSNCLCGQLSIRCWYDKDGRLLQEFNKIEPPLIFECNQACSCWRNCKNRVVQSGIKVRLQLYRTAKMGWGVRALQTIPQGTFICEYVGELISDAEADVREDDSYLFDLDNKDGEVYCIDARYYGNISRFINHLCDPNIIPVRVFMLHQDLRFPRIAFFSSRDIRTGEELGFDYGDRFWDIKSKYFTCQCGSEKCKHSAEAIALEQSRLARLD
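Signal arises when biotinylated H3K9 peptide, once monomethylated, bridges streptavidin donor and antibody-captured acceptor beads. Enzyme at 20 nM was preincubated 15 min with test compounds; peptide 500 nM and SAM 20 uM then reacted for 2 h.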
Tau fibril FP – qHTS for Inhibitors of Tau Fibril Formation, Fluorescence Polarization; Microtubule-associated protein tau (Homo sapiens), P10636; AID 1468, 2008; actives 0.39% (n = 280,000); K18 P301L tau heparin fibrillization, Alexa594 FP, 6 h; Potency, µM (top dose mostly 57.7 µM), for the others: at the highest dose activity, negative = inhibition, hits mostly inhibitors; further: potency means the concentration at half of the fitted maximal effect; nearly all actives have a fitted effect of over 55% in size
Target sequence (P10636 561-689 P618L limits assumed): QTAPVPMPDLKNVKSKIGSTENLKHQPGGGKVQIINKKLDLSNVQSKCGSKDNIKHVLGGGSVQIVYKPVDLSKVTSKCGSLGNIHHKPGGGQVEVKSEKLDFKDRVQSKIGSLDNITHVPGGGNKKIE
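Human tau K18 […] P301L fragment, 15 uM unlabeled plus 0.24 uM Alexa 594-labeled tau (final), with compound and 20 uM heparin in 100 mM sodium acetate pH 7; 6 hr at 37 C, then Alexa 594 FP read.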
Tau ThT inhib – qHTS for Inhibitors of Tau Fibril Formation, Thioflavin T Binding; recombinant tau K18 P301L, heparin-induced fibrillization, ThT fluorescence; Potency, µM (doses to about 57.4 µM), without a hit: top-dose activity, negative = inhibition, most hits filed as inhibitors; actives 2.1% (n = 270,000); further: potency means the concentration at half of the fitted maximal effect; nearly all actives have a fitted effect of over 55% in size
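ThT emission at 510 nm, taken 1 hr after adding 30 uM dye, quantifies aggregates formed when 20 uM heparin acts on human tau K18 P301L for 6 hr at 37 C.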
* hit, by the source's call; ? = inconclusive; nt = no result shown; [ ] = dose if it differs, or a comment. This is a sample that favours compounds with a hit; in the whole collection about 11% have one here. Unless noted, the call rests on the fitted dose curve; in most records, active means well fitted curve in the direction sought with a large enough effect; inconclusive means small, poorly fitted or top-dose-only effect, or another doubt; inactive means no such curve, though single readings can be large; an effect the other way counts as inactive or inconclusive. Unless noted, on the % scale 0 is the no-effect control and ±100 the full control effect.

SMILES | Sfp PPTase inh | Coupling enz | Tau fluor counter | G9a inh | Tau fibril FP | Tau ThT inhib
Cc1ccc(C)c(NC(=O)C2C3C=CC(O3)C2C(=O)O)c1 (stereo not given) | -4% | 3 | nt | 45µM* | nt | nt
CCc1cc2c(cc3c(=O)n(CC(=O)NCCc4ccccc4)ncn32)s1 | nt | nt | -24% | -5%[59 µM] | -1% | ?
CCn1cc(C2Nc3ccccc3C(=O)N2O)c(C)n1 (stereo not given) | -16% | 1 | -12% | 18µM* | -4% | -19%
O=C1C(Cl)=C(Nc2ccc3cn[nH]c3c2)C(=O)c2ccccc21 | 8.9µM* | -36* | 1.4µM*[quencher] | -152%[59 µM] | 7.9µM* | 1.8µM*
CCc1cccc(NC(=O)CS(=O)Cc2nc(-c3ccc(C)cc3)oc2C)c1 (stereo not given) | -10% | 6 | -21% | 45µM* | 4% | ?
Cc1cc(-c2nnc(SCC(=O)NC3CC3)n2C(C)C)cs1 | 7% | 0 | nt | 47% | nt | nt
CCc1ccc(NC(=O)CSc2nnc(CNC(=O)c3ccco3)o2)cc1 | 13% | 2 | nt | -4%[59 µM] | nt | nt
Cc1ccc(S(=O)(=O)CCC(=O)c2ccc(O)cc2O)cc1 | -11% | -1 | -11% | 40µM* | -2% | -11%
COc1ccc(C2NC(=S)NC3=C2CCCC3=C2SCCS2)cc1 (stereo not given) | 16% | 5 | -15% | ? | 10% | ?
COc1ccccc1N1CCN(C(=O)CN2C(=O)COc3ccc(S(=O)(=O)N4CCCC4)cc32)CC1 | nt | nt | -16% | 27%[59 µM] | 8% | -10%
O=C(Nc1ccc(-c2nnc3n2CCCCC3)cc1)c1cc2ccccc2o1 | 1% | -2 | 4% | 1%[59 µM] | -1% | 4%
Cc1ccc(/C(CSc2nccn2-c2ncc(C(F)(F)F)cc2Cl)=N\O)cc1 | 0% | 2 | -15% | 6%[59 µM] | 6% | -17%
Cc1ccc(C(C(=O)Nc2ccc3c(c2)OCO3)N(C)C(=O)Cc2c[nH]c3ccccc23)cc1 (stereo not given) | 7% | -2 | ? | 40µM* | -3% | -4%
COc1ccccc1N1CCN(C(=O)CCCNC(=O)Cn2cnc3sc(C)c(C)c3c2=O)CC1 | 13% | 0 | nt | -2%[59 µM] | nt | nt
CCc1cccc(C)c1Nc1c(-c2cccc(O)c2)nc2sccn12 | nt | nt | 18µM*[quencher] | ? | 15% | ?
Cc1onc(-c2ccccc2)c1C(=O)NCc1ccco1 | ? | 3 | -13% | 50µM* | 3% | -9%
CC(=O)Cc1nsc(Nc2ccccc2)n1 | 0% | -1 | -9% | 79µM* | 12% | -16%
O=C(CCCCn1c(=S)[nH]c2ccsc2c1=O)NCc1ccc2c(c1)OCO2 | -14% | 3 | -5% | 10µM* | 1% | 0%
Cc1ccccc1NS(=O)(=O)c1ccc2[nH]cc(C(=O)NCCc3ccccc3)c(=O)c2c1 | nt | nt | ? | -4%[12.7 µM] | 11µM* | 8%
CC(=O)c1ccc(NC(=O)CSc2ccc(-c3ccc4c(c3)OCO4)nn2)cc1 | -4% | 2 | -3% | -3% | -9% | ?
CCOC(=O)c1c(NC(=O)COc2ccccc2Br)sc2c1CCCCC2 | nt | nt | -9% | 10µM* | -11% | -18%
COc1ccc(N2CCN(C(c3cccs3)C(C)NC(=O)c3ccco3)CC2)cc1 (stereo not given) | -2% | 1 | -15% | 3.5µM* | 10% | -14%
Cc1ccc(NS(=O)(=O)c2c(C)nc3sc(C)c(C)n3c2=O)cc1F | nt | nt | -7% | -9%[59 µM] | 6% | 4%
CSc1ncccc1C(=O)OCC(=O)N1CC(=O)Nc2ccccc21 | nt | nt | nt | 7%[12.7 µM] | nt | nt
O=C(Nc1cccc(-c2ccc(N3CCCCC3)nn2)c1)c1ccco1 | nt | nt | nt | 50µM* | nt | nt
SMILES | Sfp PPTase inh | Coupling enz | Tau fluor counter | G9a inh | Tau fibril FP | Tau ThT inhib
O=C(Nc1cccc(Cl)c1)C1CCN(c2nc3ccccc3nc2C(F)(F)F)CC1 | nt | nt | ? | 7%[59 µM] | -17% | -7%
Clc1cccc(/C=N/N2CCN(Cc3ccccc3)CC2)c1 | 13% | 0 | nt | 45µM* | nt | nt
COC(=O)c1ccccc1NC(=O)NCc1ccc2c(c1)CCN2C(=O)c1ccccc1 | nt | nt | -19% | -4%[59 µM] | 2% | -15%
CC(=O)NCCc1cc2cc(C)c(C)cc2[nH]c1=O | -3% | 4 | -2% | -9%[12.7 µM] | -9% | -8%
CCOC(=O)CSc1nnc(NC(=O)NC(C)C)s1 | 20% | 0 | 1% | -35% | 1% | 0%
Cc1cnc(C(=O)OC(C)C(=O)NC2CCCc3ccccc32)cn1 (stereo not given) | nt | nt | nt | -2% | nt | nt
Cc1nnc(SCC2=C(C(=O)O)N3C(=O)C(NC(=O)Cn4nc(C(F)F)cc4C)C3SC2)s1 (stereo not given) | 79µM* | 2 | -3% | 14µM* | -13% | ?
CC(C)c1nc(N(C)S(C)(=O)=O)nc(-c2ccc(F)cc2)c1/C=C/C(O)CC(O)CC(=O)O (stereo not given) | 10% | 4 | -4% | -33%[2.33 µM] | 5% | 1%
Cc1ccc(N=C2NC(=O)/C(=C\c3cccs3)S2)cc1C | 2% | 1 | 3% | 2.8µM* | 5% | 1%
COc1cc(C(=O)O/N=C2/C=C(C)C(=O)C=C2C)cc(OC)c1OC | 6% | -10 | -5% | -11%[59 µM] | -2% | ?
CC1(C)Cc2c(sc(NC(=O)c3ccccc3)c2C(=O)O)CO1 | -21% | -19 | -13% | 45µM* | -6% | ?
COc1cc(OC)cc(C(=O)NCc2n[nH]c(=S)n2-c2ccccc2OC)c1 | ? | 2 | -1% | 1µM* | 4% | -7%
COc1cccc(CN(C)C(=O)C2CCN(S(=O)(=O)c3cccs3)CC2)c1OC | nt | nt | nt | 6%[2.33 µM] | nt | nt
CCCCN1C(=O)C(O)=C(C(C)=O)C1c1ccccc1[N+](=O)[O-] (stereo not given) | 18µM* | -17 | 5% | ? | 5% | 9%
COC(=O)c1c(NC(=O)Cc2ccc(OC)c(S(=O)(=O)N3CCOCC3)c2)sc(C)c1C | nt | nt | nt | 50µM* | nt | nt
CCNC(=O)CCSc1nnc(-c2ccc(O)cc2)o1 | nt | nt | 3% | 13µM* | -6% | -8%
